Data taken from PubChem BioAssay (NCATS).
Records with an inconclusive call do not appear. Calls of active or inactive are those of the source. The call rests on the fitted dose curve; in most records, active means well fitted cell-killing curve with a large enough effect; inconclusive means small, poorly fitted or top-dose-only effect, or effect the other way; inactive means flat fitted curve, though single readings scatter. *1 amine or outer side, *2 acyl side, *3 side chain or, on linkers, in order; H or OH if unused. Where a SMILES comes first, the peptide text is derived from it. Bridges are numbered along the chain shown (N, C = ends). [ ]: non-standard residue; d: D form. The star is where a group is joined. pTerphenylCO(4''-OnC5H11) = CCCCCOc1ccc(-c2ccc(-c3ccc(C(=O)*)cc3)cc2)cc1; Orn(4R-OH,5R-OH) = O=C([C@H](C[C@@H](O)[C@@H](O)N[*:3])N[*:1])[*:2]; hTyr(3S-OH,4S-OH) = N[C@H](C(=O)O)[C@H](O)[C@@H](O)c1ccc(O)cc1; Pro(3S-OH,4S-Me) = C[C@H]1CN[C@H](C(=O)O)[C@H]1O; Hyp = O=C(O)[C@@H]1C[C@@H](O)CN1

Columns and labels:
Experiment in all cases: Primary qHTS to identify gynecologic anti-cancer compounds using libraries of approved drugs and bioactive compounds (AID 1345084); further: nearly all actives have a fitted effect of over 55% in size
C33A = settings: Gynecologic cancer cell panel viability, ATPlite luminescence, 48 h; series mostly up to 57.5 µM
Procedure, shortened: (§1)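 ATP-based viability (ATPlite), 1,000 cells/well, 16 h pre-incubation, 48 h compound at 37 C, 5% CO2, 15 min RT before read.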

CAOV3 = settings: Gynecologic cancer cell panel viability, ATPlite luminescence, 48 h; series mostly up to 57.5 µM
Procedure, shortened: as §1

CASKI = settings: Gynecologic cancer cell panel viability, ATPlite luminescence, 48 h; series mostly up to 57.5 µM
Procedure, shortened: as §1

Es-2 = settings: Gynecologic cancer cell panel viability, ATPlite luminescence, 48 h; series mostly up to 57.5 µM
Procedure, shortened: as §1

HeLa = settings: Gynecologic cancer cell panel viability, ATPlite luminescence, 48 h; series mostly up to 57.5 µM
Procedure, shortened: as §1

Hek293T = settings: Gynecologic cancer cell panel viability, ATPlite luminescence, 48 h, control line for the selectivity index; series mostly up to 57.5 µM
Procedure, shortened: as §1

JEG-3 = settings: Gynecologic cancer cell panel viability, ATPlite luminescence, 48 h; series mostly up to 57.5 µM
Procedure, shortened: as §1

OV90 = settings: Gynecologic cancer cell panel viability, ATPlite luminescence, 48 h; series mostly up to 57.5 µM
Procedure, shortened: as §1
On the % scale 0 is the no-effect control and ±100 the full control effect.

C/C(=C/CO)CCC1C(C)CCC2C(C)(C)CCCC12C (stereo not drawn)
inactive: Potency (C33A) | Potency (CAOV3) | Potency (CASKI) | Potency (Es-2) | Potency (HeLa) | Potency (Hek293T) | Potency (JEG-3) | Potency (OV90)

Cc1cn2cc(C(=O)N(C)CCO)cc(NC3CCOc4cccc(C)c43)c2n1 (stereo not drawn)
inactive: Potency (C33A) | Potency (CAOV3) | Potency (CASKI) | Potency (Es-2) | Potency (HeLa) | Potency (Hek293T) | Potency (JEG-3) | Potency (OV90)

COc1c(C(C)C)c(O)c(O)c2c1C(OC)[C@H]1OC(=O)[C@@]23CCCC(C)(C)[C@H]13 (stereo partly drawn)
inactive: Potency (C33A) | Potency (CAOV3) | Potency (CASKI) | Potency (Es-2) | Potency (HeLa) | Potency (Hek293T) | Potency (JEG-3) | Potency (OV90)

CC(C)(C)C1CCN(C(=O)n2ncc(C(O)(c3ccccc3)c3ccccc3)n2)CC1
inactive: Potency (C33A) | Potency (CAOV3) | Potency (CASKI) | Potency (Es-2) | Potency (HeLa) | Potency (Hek293T) | Potency (JEG-3) | Potency (OV90)

CC(C)(C)NC(=O)[C@H]1CC[C@H]2[C@@H]3CC[C@H]4NC(=O)CC[C@]4(C)[C@H]3CC[C@]12C
inactive: Potency (C33A) | Potency (CAOV3) | Potency (CASKI) | Potency (Es-2) | Potency (HeLa) | Potency (Hek293T) | Potency (JEG-3) | Potency (OV90)

O=C(O)CCc1nccc2c1[nH]c1ccccc12
inactive: Potency (C33A) | Potency (CAOV3) | Potency (CASKI) | Potency (Es-2) | Potency (HeLa) | Potency (Hek293T) | Potency (JEG-3) | Potency (OV90)

Cc1[nH]c2ccccc2c1CCNC(=O)c1cccs1
inactive: Potency (C33A) | Potency (CAOV3) | Potency (CASKI) | Potency (Es-2) | Potency (HeLa) | Potency (Hek293T) | Potency (JEG-3) | Potency (OV90)

CN(C)C(=O)C(=O)c1cn(C)c2cc(Cl)c(C(=O)N3CCC(Cc4ccc(F)cc4)CC3)cc12
inactive: Potency (C33A) | Potency (CAOV3) | Potency (CASKI) | Potency (Es-2) | Potency (HeLa) | Potency (Hek293T) | Potency (JEG-3) | Potency (OV90)

CCCCC1CCC(c2nc(-c3ccncc3)no2)CC1 (stereo not drawn)
inactive: Potency (C33A) | Potency (CAOV3) | Potency (CASKI) | Potency (Es-2) | Potency (HeLa) | Potency (Hek293T) | Potency (JEG-3) | Potency (OV90)

Cc1cc2sc(NC(=O)Cc3ccccc3)nc2cc1Cl
inactive: Potency (C33A) | Potency (CAOV3) | Potency (CASKI) | Potency (Es-2) | Potency (HeLa) | Potency (Hek293T) | Potency (JEG-3) | Potency (OV90)

CCC(C)/C=C(C)/C=C/C1=CC2=CC(=O)C3(C)OC(C)(O)C(C(=O)OC)C3C2=CO1 (stereo not drawn)
inactive: Potency (C33A) | Potency (CAOV3) | Potency (CASKI) | Potency (Es-2) | Potency (HeLa) | Potency (Hek293T) | Potency (JEG-3) | Potency (OV90)

COc1ccc(CCCN2CCC(COC(c3ccccc3)c3ccccc3)CC2)cc1
inactive: Potency (C33A) | Potency (CAOV3) | Potency (CASKI) | Potency (Es-2) | Potency (HeLa) | Potency (Hek293T) | Potency (JEG-3) | Potency (OV90)

C=CCC1=C[C@]2(OC)[C@H](C)[C@@H](c3ccc4c(c3)OCO4)O[C@]2(OC)CC1=O
inactive: Potency (C33A) | Potency (CAOV3) | Potency (CASKI) | Potency (Es-2) | Potency (HeLa) | Potency (Hek293T) | Potency (JEG-3) | Potency (OV90)

CCCCCOc1ccc(-c2ccc(-c3ccc(C(=O)N[C@H]4C[C@@H](O)[C@@H](O)NC(=O)[C@@H]5[C@@H](O)[C@@H](C)CN5C(=O)[C@H]([C@@H](C)O)NC(=O)[C@H]([C@H](O)[C@@H](O)c5ccc(O)cc5)NC(=O)[C@@H]5C[C@@H](O)CN5C(=O)[C@H]([C@@H](C)O)NC4=O)cc3)cc2)cc1 ({pTerphenylCO(4''-OnC5H11)}-[Orn(4R-OH,5R-OH)]T[Hyp][hTyr(3S-OH,4S-OH)]T[Pro(3S-OH,4S-Me)]; lactam 1-C)
inactive: Potency (C33A) | Potency (CAOV3) | Potency (CASKI) | Potency (Es-2) | Potency (HeLa) | Potency (Hek293T) | Potency (JEG-3) | Potency (OV90)

COC1=CC(=O)C=C(C)C12Oc1c(Cl)c(OC)cc(OC)c1C2=O (stereo not drawn)
inactive: Potency (C33A) | Potency (CAOV3) | Potency (CASKI) | Potency (Es-2) | Potency (HeLa) | Potency (Hek293T) | Potency (JEG-3) | Potency (OV90)

CC(C)C(C)C(O)C1CC23CC(=O)C4(O)C(=C2CCC3C1C)C=CC1(O)CC(O)CCC14C (stereo not drawn)
inactive: Potency (C33A) | Potency (CAOV3) | Potency (CASKI) | Potency (Es-2) | Potency (HeLa) | Potency (Hek293T) | Potency (JEG-3) | Potency (OV90)

C[C@@H](NC(=O)c1ccc(C#Cc2cccc(F)c2)cn1)C(C)(C)O
inactive: Potency (C33A) | Potency (CAOV3) | Potency (CASKI) | Potency (Es-2) | Potency (HeLa) | Potency (Hek293T) | Potency (JEG-3) | Potency (OV90)

c1cc(NCCc2c[nH]c3ccccc23)cc(Nc2ccncc2)c1
inactive: Potency (C33A) | Potency (CAOV3) | Potency (CASKI) | Potency (Es-2) | Potency (HeLa) | Potency (Hek293T) | Potency (JEG-3) | Potency (OV90)

C=C[C@]1(C)C[C@H](O)[C@H]2C(=C)C(=O)O[C@@H]2[C@H]1C(=C)CO
inactive: Potency (C33A) | Potency (CAOV3) | Potency (CASKI) | Potency (Es-2) | Potency (HeLa) | Potency (Hek293T) | Potency (JEG-3) | Potency (OV90)

COc1c(C)cc(NC(=O)c2nn(Cc3ccc(F)cc3)c3c2CN(C(=O)c2ccc[nH]2)C[C@]3(C)C(N)=O)cc1C
inactive: activity change, negative = cytotoxicity (C33A) 12.3% [at 11.6 µM] | activity change, negative = cytotoxicity (CAOV3) -4.37% [at 11.6 µM] | activity change, negative = cytotoxicity (CASKI) -0.257% [at 11.6 µM] | activity change, negative = cytotoxicity (Es-2) 4.64% [at 11.6 µM] | activity change, negative = cytotoxicity (HeLa) -7.03% [at 11.6 µM] | activity change, negative = cytotoxicity (Hek293T) 7.03% [at 11.6 µM] | activity change, negative = cytotoxicity (JEG-3) 1.95% [at 11.6 µM] | activity change, negative = cytotoxicity (OV90) 16.4% [at 11.6 µM]

OC(CC1c2ccccc2-c2cncn21)C1CCCCC1 (stereo not drawn)
inactive: Potency (C33A) | Potency (CAOV3) | Potency (CASKI) | Potency (Es-2) | Potency (HeLa) | Potency (Hek293T) | Potency (JEG-3) | Potency (OV90)
